# Literature values in PubChem BioAssay AID977611.
# The campaign covered roughly 3,900 compounds. About 3,900 (100%) were called active. Cut-off not given; nearly all actives show Kd up to about 4200 µM. So high a share suggests a set chosen from earlier hits. The list shows a part of the results. Starred links: 1 amine or outer side, 2 acyl side, 3 side chain; linkers in the order of their positions; H or OH if unused. Where a SMILES comes first, the peptide text is derived from it. Non-standard residues stand in square brackets, D forms with d. Square brackets hold non-standard residues; d marks the D form. Residues, ends and D or L forms follow the SMILES beside them. Peptide text beside a SMILES is read from it. [ ]: non-standard residue; d: D form. The star is where a group is joined. *: point of attachment. X1 = C[C@@H]1CCCN1*; Lys(Me3) = C[N+](C)(C)CCCC[C@H](N)C(=O)O; Orn(CH(NH2)2) = NC(N)NCCC[C@H](N)C(=O)O; Propyl = CCC*
# Assay: PubChem AID 977611
# Details: PDB protein-ligand complexes, literature Kd
molecule,measurement,setting,value
CC[C@H](C)[C@H](NC(=O)[C@H](Cc1cnc[nH]1)NC(=O)[C@H](C)NC(=O)[C@H](CCC(N)=O)NC(=O)[C@@H](NC(=O)[C@H](CCCNC(N)N)NC(=O)[C@H](CC(C)C)NC(=O)[C@H](CC(C)C)NC(=O)[C@H](CO)NC(=O)[C@@H]1CCCN1C(=O)[C@@H](NC(=O)[C@H](CC(N)=O)NC(=O)[C@@H](N)CCCCN)[C@@H](C)CC)C(C)C)C(=O)N[C@@H](CCCNC(N)N)C(=O)N[C@@H](CCCCN)C(=O)N[C@@H](CCCCN)C(=O)N[C@@H](CCSC)C(=O)N[C@H](C(=O)O)C(C)C (HELM PEPTIDE1{K.N.I.P.S.L.L.[NC(N)NCCC[C@H](N[*:1])C(=O)[*:2]].V.Q.A.H.I.[NC(N)NCCC[C@H](N[*:1])C(=O)[*:2]].K.K.M.V}$$$$V2.0),Kd,"protein: MYOSIN A TAIL DOMAIN INTERACTING PROTEIN, PDB entry 4aom",0.085 µM (active)
NC(=O)CC[C@H](NC(=O)CCc1ccc(-c2cc(-c3ccccc3)cs2)cc1)C(=O)N[C@@H](CCC(=O)O)C(N)=O,Kd,"protein: Macrophage metalloelastase, PDB entry 3tsk",0.067 µM (active)
CCC(CC)Nc1cc(C)nc(Oc2c(C)cc(C)cc2C)c1C,Kd,"protein: Corticotropin-releasing factor receptor 1, T4-Lysozyme chimeric construct, PDB entry 4k5y",0.0067 µM (active)
C=C/C(C)=C/[C@@]1(C)SC(=O)/C(=C(\O)C(F)(F)F)C1=O,Kd,"protein: 3-OXOACYL-[ACYL-CARRIER-PROTEIN] SYNTHASE 1, PDB entry 4c73",12.1 µM (active)
C=C/C(C)=C\[C@@]1(C)SC(=O)C(C(C)=O)=C1O,Kd,"protein: 3-OXOACYL-[ACYL-CARRIER-PROTEIN] SYNTHASE 1, PDB entry 4c6u",25.6 µM (active)
same,Kd,"protein: 3-OXOACYL-[ACYL-CARRIER-PROTEIN] SYNTHASE 1, PDB entry 4c6v",25.6 µM (active)
CNc1nc2c(CC[C@H]3O[C@@H](OC)[C@H](O)[C@@H]3O)c3nc(N)[nH]c(=O)c3cc2[nH]1,Kd,"protein: tRNA guanine transglycosylase (TGT), PDB entry 4leq",0.288 µM (active)
CNc1nc2c(CC[C@H]3O[C@@H](OC)[C@H](OC)[C@@H]3O)c3nc(N)[nH]c(=O)c3cc2[nH]1,Kd,"protein: tRNA guanine transglycosylase (TGT), PDB entry 4lbu",0.276 µM (active)
O=C(O)c1ccc2nsnc2c1,Kd,"protein: Pantothenate synthetase (T2A, E77G mutation), PDB entry 4ddm",3500 µM (active)
COc1ccc([C@H]2OC[C@H](C)[C@@H]([C@@H](C)[C@@H](OC)[C@@H](C)CCC(=O)[C@H](C)[C@@H](C/C=C/N(C)C=O)OC)O2)cc1,Kd,"protein: Actin, alpha skeletal muscle, PDB entry 4k43",0.132 µM (active)
H-DDYLWGLEAGEGISDLFD-OH,Kd,"protein: retinoblastoma (Rb), PDB entry 1n4m",0.19 µM (active)
CC[C@H](C)[C@H](NC(=O)CNC(=O)[C@H](CCC(=O)O)NC(=O)[C@@H](N)CCC(=O)O)C(=O)N[C@@H](Cc1c[nH]c2ccccc12)C(=O)N[C@@H](C)C(=O)O (H-EEGIWA-OH),Kd,"protein: RIM1? PDZ Domain, PDB entry 1zub",0.27 µM (active)
CC(C)C[C@H](NC(=O)[C@H](Cc1ccc(O)cc1)NC(=O)[C@H](CCC(=O)O)NC(=O)[C@H](CCC(=O)O)NC(=O)[C@H](Cc1c[nH]c2ccccc12)NC(=O)[C@H](CO)NC(=O)[C@@H](NC(=O)[C@H](Cc1ccccc1)NC(=O)[C@@H](NC(=O)[C@@H](N[C@@H](C)O)[C@@H](C)O)C(C)C)[C@@H](C)O)C(=O)N[C@@H](CC(=O)O)C(=O)N[C@@H](Cc1c[nH]c2ccccc12)C(=O)N[C@H](C(N)=O)C(C)C (H-[X1]VFTSWEEYLDWV-NH2),Kd,"protein: Proprotein convertase subtilisin/kexin type 9, PDB entry 4nmx",0.66 µM (active)
CC1(C)Nc2nc(N)[nH]c(=O)c2N=C1C(=O)NCC(=O)NCCS(=O)(=O)C[C@H]1O[C@@H](n2cnc3c(N)ncnc32)[C@H](O)[C@@H]1O,Kd,"protein: 2-amino-4-hydroxy-6-hydroxymethyldihydropteridine pyrophosphokinase/dihydropteroate synthase HPPK-DHPS, PDB entry 4pzv",2 µM (active)
H-VPPPVPPPPS-OH,Kd,"protein: Ponsin, PDB entry 2o9v",288 µM (active)
C[C@H](N)C(=O)N1CCC[C@H]1C(=O)N1CCC[C@H]1C(=O)N[C@@H](CO)C(=O)N[C@@H](CC(N)=O)C(=O)N1CCC[C@H]1C(=O)N1CCC[C@H]1C(=O)N1CCC[C@H]1C(=O)N[C@@H](CCCNC(N)N)C(=O)N1CCC[C@H]1C(=O)N1CCC[C@H]1C (H-APPSNPPP[Orn(CH(NH2)2)]P-X1),Kd,"protein: tandem SH3domains of p47phox, PDB entry 1ov3",0.19 µM (active)
CC(=O)N[C@H](C(=O)N1CCC[C@H]1C(=O)N1CCC[C@H]1C(=O)N1CCC[C@H]1C(=O)N[C@H](C(=O)N1CCC[C@H]1C(=O)N1CCC[C@H]1C(=O)N[C@@H](CCCNC(N)N)C(=O)N[C@@H](CCCNC(N)N)C(=O)N[C@@H](CCCNC(N)N)C(N)=O)C(C)C)C(C)C,Kd,"protein: Grb2(N-terminal SH3 domain), PDB entry 3gbq",3.5 µM (active)
CCCOC[C@H](NC(=O)[C@@H](NC(=O)[C@@H]1CCCN1C(=O)[C@@H](NC(=O)[C@@H](NC(C)=O)C(C)C)[C@@H](C)O)C(C)C)C(=O)N[C@H](C(=O)N[C@@H](C)C(N)=O)[C@@H](C)O (Ac-VTPVS(Propyl)TA-NH2),Kd,"protein: UDP-N-ACETYLGLUCOSAMINE--PEPTIDE N-ACETYLGLUCOSAMINYLTRANSFERASE 110 KDA SUBUNIT, PDB entry 4cdr",7.9 µM (active)
H-GTCVAARTRPVLSY-OH,Kd,"protein: WD REPEAT-CONTAINING PROTEIN 5, WDR5, PDB entry 4cy1",0.181 µM (active)
H-GGRRPYIL-OH,Kd,"protein: Neurotensin Receptor 1 Mutant TM86V Delta-IC3A, PDB entry 3zev",0.0023 µM (active)
CNC(=O)C[C@@H]1NC(=O)c2csc(n2)-c2ccc(-c3nc(N(CCCCC(=O)O)C(=O)OC4CCC(C(=O)O)CC4)cs3)nc2-c2csc(n2)-c2csc(n2)[C@H]([C@@H](O)c2ccccc2)NC(=O)CNC(=O)c2nc(sc2COC)[C@H](C(C)C)NC(=O)c2nc1sc2C (some centres undefined),Kd,"protein: E. coli K-12 Elongation factor Tu 1, PDB entry 3u2q",0.006 µM (active)
NCc1csc2ccccc12,Kd,"protein: CATIONIC TRYPSIN, PDB entry 4abb",31 µM (active)
NCc1csc2ccc(Br)cc12,Kd,"protein: CATIONIC TRYPSIN, PDB entry 4abf",24 µM (active)
CO[C@H]1O[C@H](CNS(=O)(=O)c2c(C)cc(C)cc2C)[C@@H](O)[C@H](O)[C@@H]1O,Kd,"protein: FUCOSE-BINDING LECTIN PA-IIL, PDB entry 3zdv",3.3 µM (active)
NC(=O)C[C@H](NC(=O)CNC(=O)CNC(=O)[C@H](CCCNC(N)N)NC(=O)CNC(=O)CNC(=O)CNC(=O)CNC(=O)[C@@H](N)CO)C(=O)NCC(=O)NCC(=O)NCC(=O)NCC(=O)NCC(=O)NCC(=O)O (H-SGGGG[Orn(CH(NH2)2)]GGNGGGGGG-OH),Kd,"protein: Outer membrane porin 1a (Ia;b;F)(OmpF), PDB entry 3o0e",1.8 µM (active)
H-SGRGK(Ac)G-OH,Kd,"protein: ATPase family AAA domain-containing protein 2 ATAD2A bromodomain, PDB entry 4tt2",22 µM (active)
O=c1[nH]cnc2cc3nc(NCCN4CCOCC4)[nH]c3cc12,Kd,"protein: Queuine tRNA-ribosyltransferase TGT, PDB entry 4q4r",0.369 µM (active)
CNc1nc2cc3nc(N)[nH]c(=O)c3cc2[nH]1,Kd,"protein: Queuine tRNA-ribosyltransferase TGT, PDB entry 4q4s",0.112 µM (active)
Nc1nc2cc3nc(NCCN4CCCCC4)[nH]c3cc2c(=O)[nH]1,Kd,"protein: Queuine tRNA-ribosyltransferase TGT, PDB entry 4q4o",0.0343 µM (active)
O=c1[nH]cnc2cc3nc(NCCN4CCCCC4)[nH]c3cc12,Kd,"protein: Queuine tRNA-ribosyltransferase TGT, PDB entry 4q4p",0.407 µM (active)
O=c1[nH]cnc2cc3nc(NCc4cccs4)[nH]c3cc12,Kd,"protein: Queuine tRNA-ribosyltransferase TGT, PDB entry 4q4q",1.64 µM (active)
N#C/C(=C\c1ccncc1)C(=O)NCc1ccccc1,Kd,"protein: RIO-type serine/threonine-protein kinase Rio1, PDB entry 4jin",2.28 µM (active)
C[C@@H](O)[C@H](N)C(=O)N[C@@H](CCCC[N+](C)(C)C)C(=O)N[C@@H](CCC(N)=O)C(=O)O (H-Thr-[Lys(Me3)]-Gln-OH),Kd,"protein: Os05g0196500 protein, PDB entry 4igq",30.1 µM (active)
C[N+](C)(C)CCCC[C@H](N)C(=O)N[C@@H](CCC(N)=O)C(=O)O (H-[Lys(Me3)]-Gln-OH),Kd,"protein: Polycomb protein EED, PDB entry 3k26",400 µM (active)
